{
  "source": "PubChem BioAssay (NCI)",
  "note": "About 83,000 compounds went through this panel and 20% of them were active in at least one assay; those are over-represented in the sample as a whole.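 How to read the values: 0–100, growth inhibition (40 = 60% inhibited); 0, no net growth; -100 to 0, cell death (-40 = 40% of starting cells died; -100 = all dead).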 Unmarked numbers belong to inactive results. Calls of active or inactive are those of the source. Rule for the calls: active = growth percent below 10; inactive = the rest.",
  "data": [
    {"test_system": "MDA-MB-435 melanoma", "experiment": "NCI-60 one-dose screen, 48 h (100 = growth as untreated, 0 = no growth, -100 = all killed)", "conditions": "10 µM unless noted", "values": [
      {"smiles": "COc1ccc(C(=O)/C(=N/Nc2ccccc2)c2ccc(OC)cc2)cc1", "growth": "94.1%"},
      {"smiles": "Cn1c(=O)c2[nH]c(CC(=O)O)nc2n(C)c1=O", "growth": "112%"},
      {"smiles": "C=CC1=NC(C)(C)CC(C)O1", "note": "(configuration not stated)", "growth": "94.7%"},
      {"smiles": "O=C(Nc1ccccc1)c1ccco1", "growth": "109%"},
      {"smiles": "CCOC(=O)CNC", "growth": "98.7%"},
      {"smiles": "Cc1cc(Cl)cc(Cc2cc(Cl)cc(C)c2O)c1O", "growth": "-10.5% (active)"},
      {"smiles": "CC12CCC3c4ccc(O)cc4CCC3C1CCC2=O", "note": "(configuration not stated)", "growth": "112%"},
      {"smiles": "Cc1onc(-c2ccccc2Cl)c1C(=O)Cl", "growth": "95.3%"},
      {"smiles": "Nc1cc(N)ncn1", "growth": "102%"},
      {"smiles": "ClCC(Cl)C1CCC(Cl)C(Cl)C1", "note": "(configuration not stated)", "growth": "107%"},
      {"smiles": "O=[N+]([O-])c1ccc(-c2nc(N(CCO)CCO)c3ccccc3n2)o1", "growth": "-85.5% (active)"},
      {"smiles": "C=CCC(OC(C)=O)c1ccc(OC)c(OC)c1", "note": "(configuration not stated)", "growth": "110%"},
      {"smiles": "C/C(Cc1ccccc1)=N\\O", "growth": "98.3%"},
      {"smiles": "O=C(NCc1ccccc1)c1cccc([N+](=O)[O-])c1", "growth": "98.4%"},
      {"smiles": "OCc1cccnc1", "growth": "97.2%"},
      {"smiles": "Cc1onc(-c2c(F)cccc2Cl)c1-c1ncc(-c2ccc(Br)cc2)o1", "growth": "40.8%"},
      {"smiles": "CC(C)c1ncc([N+](=O)[O-])n1C", "growth": "136%"},
      {"smiles": "c1ccc2[nH]c(Cc3nc4ccccc4[nH]3)nc2c1", "growth": "101%"},
      {"smiles": "CCOC(=O)C(CCC#N)(CCC#N)C(=O)OCC", "growth": "101%"},
      {"smiles": "CCOC(=O)C(COS(C)(=O)=O)(COS(C)(=O)=O)C(=O)OCC", "growth": "104%"},
      {"smiles": "CC(C)C(C)(C)C(=O)C(C)(C)C(C)(C)C", "growth": "108%"},
      {"smiles": "CC(=O)O[C@H]1CC[C@]2(C)C3=C(C(=O)C[C@H]2C1(C)C)[C@]1(C)CC[C@H]([C@H](C)CCC(=O)O)[C@@]1(C)CC3=O", "growth": "98.7%"},
      {"smiles": "CC(=O)OCC1CCC(COC(C)=O)CC1", "note": "(configuration not stated)", "growth": "103%"},
      {"smiles": "CC(=O)NNC(=S)N/C=C/c1c(C)ccc([N+](=O)[O-])c1[N+](=O)[O-]", "growth": "100%"},
      {"smiles": "CCOC(=O)c1c[nH][nH]c1=O", "growth": "104%"},
      {"smiles": "O=S(Cc1ccccc1)/C(=C/NC(=S)Nc1ccccc1)c1ccccc1", "note": "(configuration not stated)", "growth": "104%"},
      {"smiles": "CCOc1ccc(NC(=S)N2CCC(CCCC3CCN(C(=S)Nc4ccc(OCC)cc4)CC3)CC2)cc1", "growth": "90.4%"},
      {"smiles": "COc1ccc(C)cc1NC(=O)SC(C)C", "growth": "101% [100 µM]"},
      {"smiles": "Nc1ncnc(Nc2ccc(C(F)(F)F)cc2)n1", "growth": "99.9%"},
      {"smiles": "Cc1c(Cl)cccc1N=C=S", "growth": "106%"},
      {"smiles": "O=C(OC1CCCC1)c1ccccc1Cl", "growth": "105%"},
      {"smiles": "BrCc1cccc(C[P+](c2ccccc2)(c2ccccc2)c2ccccc2)c1", "growth": "18%"},
      {"smiles": "Cc1c(-c2ccc(C3CCCCC3)cc2)nc2ccc(F)cc2c1C(=O)O", "growth": "34.5%"},
      {"smiles": "CC(=O)NC(CCc1ccc(Cl)c(Cl)c1)c1cccc(O)c(=O)c1", "note": "(configuration not stated)", "growth": "21.5%"},
      {"smiles": "COc1cccc(C(=O)NNC(=O)c2cccc3ccccc23)c1", "growth": "113%"},
      {"smiles": "O=C(CCl)Nc1ccccc1SCc1cc(Cl)cc2c1OCOC2", "growth": "24.1%"},
      {"smiles": "CCN(CC)c1ccc2nc3ccc(N=Nc4ccc(N(C)C)cc4)cc3[n+](-c3ccccc3)c2c1", "growth": "-87.3% (active)"}
    ]}
  ]
}
